Experimental data as given in PubChem BioAssay (EPA / NIEHS).
Active and inactive are the calls of the source. How the source made its calls: active means hit-call score of the fitted dose curve at least 0.9, where 1 is the maximum; inactive means score below 0.9.

Assay: IUF_NPC2-5_viability_120hr: Viability Assessment at 120 hours in the Leibniz Research Institute for Environmental Medicine (IUF) Neural Progenitor Cell Migration and Differentiation Assay (NPC2-5) (AID 2284312)
Procedure: IUF_NPC2-5 is a cell-based, multiplexed assay that uses hNPC, a human primary neural progenitor cells, with measurements taken at 72 or 120 hours after chemical dosing in a 96-well plate. Human neural progenitor cells (hNPC) are generated from human fetal brain cortex at gestational week (GW) 16-19. In the neural progenitor cell migration and differentiation assay (NPC2-5), hNPCs grown as spheres are plated on an extracellular matrix and migrate and differentiate out of the sphere core. The processes radial glia migration, neuronal and oligodendrocyte migration as well as neuronal differentiation, neuronal morphology and oligodendrocyte differentiation are studied using automated phase contrast imaging and automated fluorescence imaging in combination with high content image analysis. In parallel, the cell viability is assessed using an alamar blue viability assay and the cytotoxicity using a lactate dehydrogenase dependent membrane integrity assay.IUF_NPC2-5_viability_120hr is one of 12 assay components measured from the IUF_NPC2-5 assay. It is designed to measure cell viability assessed as mitochondria-dependent reduction of resazurin to resorufin using the alamar blue viability assay. The viability is measured as a fluorescence signal (relative fluorescence unit) in a multiplate reader. Data from the IUF_NPC2-5_viability_120hr component was analyzed at the endpoint IUF-NPC2-5_viability_120hr in the positive analysis fitting direction relative to DMSO as the negative control and baseline of activity. Using a type of viability reporter, gain or loss-of-signal activity can be used to understand viability effects.
Culture protocol: After the cell expansion period the cells are cultured for up to four weeks in which they are passaged every week as described in 3.6. Between one to three days after passaging spheres at a size of 0.3 mm are picked for the test method. For the assessment of neural progenitor cell migration and differentiation, the spheres are plated on poly-D-lysine/laminin coated 96-well flat bottom plates in differentiation medium (N2) to initiate migration and differentiation. Thereby one 0.3 mm big sphere is plated in the middle of a well. The differentiation medium consists of DMEM and Ham's F12 at a ratio of 3 to 1 supplemented with 1% N2 and 1% penicillin and streptomycin. Within 5 days NPCs radially migrate out of the sphere core and differentiate into radial glia cells (nestin positive), neurons (TUBB3 positive), oligodendrocytes (O4 positive) and astrocytes (GFAP positive). Cultivation during the test method is performed at 37C and 5% CO2 at a ph of 7.2-7.6.Exposure: 0.3 mm big hNPC are plated in the already prepared test conditions. Exposure starts at day 0 of differentiation and is continued over five days of differentiation until the experiment is terminated. Cells are fed with fresh medium at day 3 of differentiation. Therefore, half of the test condition solution (e.g. solvent control or compound dilution) is replaced by freshly prepared test condition solution.Test Method: Migration distance and cytotoxicity is determined after 72 hours based on brightfield images of each well. The assay is terminated by the assessment of cell viability and cytotoxicity as well as cell fixation after 120 h. Immunocytochemistry is performed for Hoechst positive nuclei, TUBB3 positive neurons and O4 positive oligodendrocytes. On the ICC images, migration after 120 hours, neuronal and oligodendrocyte number, neuronal morphology and neuron/oligodendrocyte specific migration is assessed. immunocytochemical staining (ICC) generates an image for each sphere. The plates are scanned using an automated high content imaging device and all nuclei and their positions are determined automatically based on their intensity and size. Images are imported to the Omnisphero software to run the image analysis that measures the following endpoints. The method is set up for 8 test conditions including 7 compound concentrations and one SC. […]

Row | Compound | outcome | AC50
1 | CC(=O)OC/N=[N+](\C)[O-] | inactive | –
2 | CN(C)CCCn1cc(C2=C(c3c[nH]c4ccccc34)C(=O)NC2=O)c2ccccc21 | – | 6.01 µM (active)
3 | Cc1[nH]n(C)c(=O)c1C(=O)c1ccc(C(F)(F)F)cc1S(C)(=O)=O | inactive | –
4 | C[C@@H]1CCO[C@H]2Cn3cc(C(=O)NCc4ccc(F)cc4F)c(=O)c(O)c3C(=O)N12 | inactive | –
5 | O=C1CC2(CCCC2)CC(=O)N1CCCCN1CCN(c2ncccn2)CC1 | inactive | –
6 | BrC1CC(Br)CC(Br)CC(Br)CC(Br)CC(Br)C1 (stereo unspecified) | inactive | –
7 | F | inactive | –
8 | C[C@@H]1CC[C@@H](C(C)(C)O)[C@H](O)C1 | inactive | –
9 | CC(=O)N[C@@H](CC(=O)O)C(=O)O | inactive | –
10 | CC(CNC(=S)[S-])NC(=S)[S-].[Zn+2] (stereo unspecified) | inactive | –
11 | CC(C)c1nn(C(=O)NC(C)(C)C)c(=O)n1N | inactive | –
12 | CCCCCC=C(C)C(CC)CCO (stereo unspecified) | inactive | –
13 | CC(C)O | inactive | –
14 | CCCCCC(C)(CC)C(=O)NC (stereo unspecified) | inactive | –
15 | CCCCOCCOP(=O)(O)OCCOCCCC | inactive | –
16 | CCc1ccccc1 | inactive | –
